Test [1] in a line: Quantitative High-Throughput drug screen in 47 multiple myeloma cell lines against the NCATS MIPE library collection: VP6_DJ cell viability assay (AID 1919867). Also: nearly all actives have a fitted effect of over 40% in size. Also: potency is read from the fitted curve at half-maximal effect. The procedure, abridged: (§1)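 MIPE 4.0 approved/investigational drugs; 500 cells/well; 48 h 37 °C humidified 5% CO2; CTG luminescence readout; DMSO = 100%, media = 0% viability.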
The nature of test [2]: Quantitative High-Throughput drug screen in 47 multiple myeloma cell lines against the NCATS MIPE library collection: PE2_PLB cell viability assay (AID 1919869). Also: nearly all actives have a fitted effect of over 35% in size. Also: potency is read from the fitted curve at half-maximal effect. The procedure, abridged: as §1
Test [3] can be described thus: Quantitative High-Throughput drug screen in 47 multiple myeloma cell lines against the NCATS MIPE library collection: KMS11_JCRBsus cell viability assay (AID 1919873). Also: nearly all actives have a fitted effect of over 50% in size. Also: potency is read from the fitted curve at half-maximal effect. Put shortly:
as §1

Test [4] can be described thus: Quantitative High-Throughput drug screen in 47 multiple myeloma cell lines against the NCATS MIPE library collection: KMS28BM_JCRB cell viability assay (AID 1919874). Also: nearly all actives have a fitted effect of over 35% in size. Also: potency is read from the fitted curve at half-maximal effect. The procedure, abridged:
as §1

Test [5] in a line: Quantitative High-Throughput drug screen in 47 multiple myeloma cell lines against the NCATS MIPE library collection: RPMI8226_ATCC cell viability assay (AID 1919871). Also: nearly all actives have a fitted effect of over 30% in size. Also: potency is read from the fitted curve at half-maximal effect. The procedure, abridged: as §1
Test [6] can be described thus: Quantitative High-Throughput drug screen in 47 multiple myeloma cell lines against the NCATS MIPE library collection: OPM2_DSMZ cell viability assay (AID 1919872). Also: nearly all actives have a fitted effect of over 30% in size. Also: potency is read from the fitted curve at half-maximal effect. The procedure, abridged:
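Viability readout: CellTiter-Glo luminescence following 5 min room-temperature incubation with reagent. Prior exposure: 48 h, 37C, humidified 5% CO2, 500 cells per well.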

Test [7] is described as follows: Quantitative High-Throughput drug screen in 47 multiple myeloma cell lines against the NCATS MIPE library collection: PCM6_Riken cell viability assay (AID 1919870). Also: nearly all actives have a fitted effect of over 30% in size. Also: potency is read from the fitted curve at half-maximal effect. Put shortly: as §1
The target in test [8] is Cytochrome P450 3A4 (Homo sapiens) (UniProt P08684). Briefly: qHTS for inhibitors of CYP3A4 against the NCATS DSHEA and TCM libraries (AID 1919971).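 Also: inhibition lowers luminescence from luciferin made by CYP3A4.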 The procedure, abridged: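 Luminescent P450-Glo format: compounds preincubated 15 min with enzyme and luciferin substrate, reaction run 30-45 min after NADPH regeneration solution. Intraplate controls: ketoconazole for CYP3A4 and CYP2C19, sulfaphenazole for CYP2C9.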
A general note: qHTS replaces the single test concentration by a dilution series.

Test [9] addresses Cytochrome P450 2D6 (Homo sapiens) (UniProt P10635). Briefly: qHTS for inhibitors of CYP2D6 against the NCATS DSHEA and TCM libraries (AID 1919972). The procedure, abridged:
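Luminescent P450-Glo read-out of CYP2D6 turnover of a luciferin substrate after NADPH-driven reaction of 30-45 min at room temperature. Compounds were first preincubated 15 min with enzyme at titrated concentrations; quinidine was the intraplate control.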

Each structure is given as a SMILES string. Results filed as inconclusive are left out. Activity calls are given as the source filed them. Calls follow the shape of the dose curve; as a rule, active = well fitted curve in the direction sought with a large enough effect; inconclusive = small, poorly fitted or top-dose-only effect, or another doubt; inactive = no such curve, though single readings can be large; an effect the other way counts as inactive or inconclusive.

Chain of Cytochrome P450 3A4 (Homo sapiens) (P08684 whole entry, looked up): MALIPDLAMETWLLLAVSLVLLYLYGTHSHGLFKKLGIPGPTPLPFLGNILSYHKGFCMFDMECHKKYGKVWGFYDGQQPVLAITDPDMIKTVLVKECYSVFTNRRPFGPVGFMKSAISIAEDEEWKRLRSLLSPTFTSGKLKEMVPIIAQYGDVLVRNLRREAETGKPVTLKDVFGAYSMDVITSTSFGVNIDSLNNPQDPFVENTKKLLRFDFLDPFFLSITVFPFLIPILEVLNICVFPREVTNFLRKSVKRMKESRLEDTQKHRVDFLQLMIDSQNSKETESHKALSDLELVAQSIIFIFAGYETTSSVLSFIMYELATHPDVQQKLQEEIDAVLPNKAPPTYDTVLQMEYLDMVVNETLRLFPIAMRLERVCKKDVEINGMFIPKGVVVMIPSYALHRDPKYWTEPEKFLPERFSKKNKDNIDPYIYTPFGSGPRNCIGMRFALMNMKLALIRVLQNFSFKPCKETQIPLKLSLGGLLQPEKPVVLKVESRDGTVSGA
Chain of Cytochrome P450 2D6 (Homo sapiens) (P10635 whole entry, looked up): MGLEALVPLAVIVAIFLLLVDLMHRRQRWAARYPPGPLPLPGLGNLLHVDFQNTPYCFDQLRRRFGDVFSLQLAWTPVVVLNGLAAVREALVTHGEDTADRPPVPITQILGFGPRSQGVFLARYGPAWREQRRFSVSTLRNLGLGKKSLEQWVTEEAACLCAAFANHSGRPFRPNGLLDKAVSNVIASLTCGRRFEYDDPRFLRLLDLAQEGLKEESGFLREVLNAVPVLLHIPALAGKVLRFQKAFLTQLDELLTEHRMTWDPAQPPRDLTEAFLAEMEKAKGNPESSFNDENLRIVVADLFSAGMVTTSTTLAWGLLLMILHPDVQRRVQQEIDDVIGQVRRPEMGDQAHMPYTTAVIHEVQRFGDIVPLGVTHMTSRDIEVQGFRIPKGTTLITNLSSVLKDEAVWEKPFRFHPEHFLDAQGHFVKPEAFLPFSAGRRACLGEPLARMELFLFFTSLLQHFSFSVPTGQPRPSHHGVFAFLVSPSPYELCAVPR

In the case of `COc1ccc2c(c1)CC[C@H]1[C@@H]2CC[C@]2(C)[C@@H](NCCCCCCN3C(=O)C=CC3=O)CC[C@H]12`, the Potency entry in test [1], in [2], in test [3] and in test [4] was “inactive” in each case.

As to `CC(C)(C)c1nc(-c2cccc(NS(=O)(=O)c3c(F)cccc3F)c2F)c(-c2ccnc(N)n2)s1`, the Potency in test [1] was 2.96 µM (active); in [2] it was 5.9 µM (active); in [5], 13.2 µM (active); in test [6], 3.32 µM (active). Besides, in [4], the Potency result was “inactive”.

For the compound `C[C@@]1(C(=O)Nc2ccc(F)nc2)CCCN1c1nc(Nc2cc(C3CC3)[nH]n2)c2cccn2n1`, the Potency in [1] was 0.0372 µM (active); in test [2], 11.8 µM (active); in [6] it was 7.43 µM (active); in [3] it was 0.0296 µM (active); in test [4], 0.0372 µM (active).

Consider `O=c1[nH]c(=O)n([C@H]2C[C@@H](O)[C@@H](CO)O2)cc1I`, for which the Potency entry in test [1] and in test [2] was “inactive” in each case. For the same compound, the Potency in test [3] is 2.09 µM (active).

Turning to `OC[C@H]1O[C@@H](OCCc2ccc(O)cc2)[C@H](O)[C@@H](O)[C@H]1O`, in test [1], the Potency was 0.662 µM (active). Besides, the Potency entry in [7], in [5], in [6] and in test [3] was “inactive” in each case. The call in test [8] and in [9] was inactive.

With `CC[C@H](C)n1cc(C)c2c(C(=O)NCc3c(C)cc(C)[nH]c3=O)cc(-c3ccc(N4CCNCC4)nc3)cc21`, the Potency in test [1] is 11.8 µM (active); in [2], 23.5 µM (active); in test [5], 26.4 µM (active); in test [3], 23.5 µM (active); in test [4], 23.5 µM (active).

Regarding `CC[C@H](NC(=O)[C@H](C)NC)C(=O)N1C[C@@H](O)C[C@H]1Cc1c(-c2[nH]c3cc(F)ccc3c2C[C@H]2C[C@H](O)CN2C(=O)[C@H](CC)NC(=O)[C@H](C)NC)[nH]c2cc(F)ccc12`, the figures for the Potency in test [1], in test [7] and in test [5] were 3.72 µM (active), 5.9 µM (active) and 1.32 µM (active), respectively. The Potency entry in test [3] and in test [4] was “inactive” throughout.

Consider `O=C1NC(=O)C(c2cnc3ccccn23)=C1c1cn2c3c(cccc13)CN(C(=O)N1CCOCC1)CC2`, for which the Potency in test [1] is 5.26 µM (active); in test [7], 7.43 µM (active); in [5] it was 18.7 µM (active); in [6] it was 0.0047 µM (active); in test [3], 0.0935 µM (active). The Potency result in test [4] is “inactive”.

As for `CN(C)CCOc1ccc(C(=C(CCCl)c2ccccc2)c2ccccc2)cc1`, the Potency result in test [1], in test [6] and in test [3] was “inactive” in each case. In addition, the Potency is 3.72 µM (active) in [7] and 26.4 µM (active) in [5].

With `CN1CC(=O)N2C(Cc3c([nH]c4ccccc34)[C@H]2c2ccc3c(c2)OCO3)C1=O` (stereo partly drawn), the Potency entry in test [1], in test [2], in test [6], in [3] and in [4] was “inactive” in each case.

In the case of `CNC1CCC(N(Cc2cccc(-c3ccncc3)c2)C(=O)c2sc3ccccc3c2Cl)CC1` (stereo not drawn), the Potency in test [1] was 8.33 µM (active); in test [2], 10.5 µM (active); in test [5], 26.4 µM (active); in [3], 8.33 µM (active); in [4], 18.7 µM (active).

`C[C@H]1[C@H](O)O[C@@H]2O[C@@]3(C)CC[C@@H]4[C@H](C)CC[C@@H]1[C@@]24OO3`: the Potency in [1] is 1.48 µM (active); in test [2], 2.35 µM (active); in test [5] it was 1.32 µM (active); in test [3], 1.66 µM (active).

On to `Cc1ccc(NC(=O)c2ccc(CN3CCN(C)CC3)cc2)cc1Nc1nc(-c2cccnc2)cs1`, for which the Potency in [1] was 8.33 µM (active); in test [2], 11.8 µM (active); in [5] it was 18.7 µM (active); in [3] it was 10.5 µM (active); in test [4] it was 20.9 µM (active).

On to `CC(C)(F)C[C@H](N[C@@H](c1ccc(-c2ccc(S(C)(=O)=O)cc2)cc1)C(F)(F)F)C(=O)NC1(C#N)CC1`, for which the Potency result in test [1], in test [7], in test [6], in test [3] and in [4] was “inactive” in each case. The Potency in test [5] is 20.9 µM (active).

With `C[C@]12CC[C@@H]3c4ccc(O)cc4CC[C@H]3[C@H]1[C@@H](O)[C@@H](O)[C@H]2O`, the Potency entry in [1], in [2] and in [6] was “inactive” in each case.

In the case of `Nc1ncnc2c1ncn2[C@@H]1O[C@H](CO)[C@@H](O)[C@@H]1O`, the Potency was 0.166 µM (active) in [1], 14.8 µM (active) in test [2] and 5.26 µM (active) in test [3]. Besides, in test [5], the Potency result was “inactive”.

In the case of `N#CC1(c2cccc(C(=O)Nc3cc(Oc4ccc5nc(NC(=O)C6CC6)sc5n4)ccc3F)c2Cl)CC1`, the Potency in [1] is 5.9 µM (active); in [7], 14.8 µM (active); in [5], 1.05 µM (active); in test [3], 0.132 µM (active).

Consider `COc1cc(Cl)cn2c(-c3cccc(NC4CNC4)n3)cnc12`, for which the Potency in test [1] and in test [7] was 14.8 µM (active) throughout. Also, the Potency entry in test [5] and in test [6] was “inactive” in each case.

Regarding `O=C1NC(=O)C(=Cc2ccc(-c3ccc(F)cc3O)o2)S1`, the Potency is 2.96 µM (active) in [1], 7.43 µM (active) in [2] and 9.35 µM (active) in [5]. The Potency entry in test [6] and in test [4] was “inactive” throughout.

In the case of `Cc1ccc(NC(=O)c2cccc(N(C)C)c2)cc1NC(=O)c1ccc(O)cc1`, the Potency in [1] was 0.469 µM (active); in [7], 0.418 µM (active); in [3], 4.18 µM (active); in test [4], 5.26 µM (active). Further, in test [5], the Potency entry is “inactive”.

With `COc1c(C)cnc(Cn2cnc3c(Cl)nc(N)nc32)c1C`, the Potency in [1] was 0.148 µM (active); in test [2] it was 0.235 µM (active); in test [6] it was 0.187 µM (active); in [3], 0.0662 µM (active).

With `NC(=O)c1nnn(Cc2cc(Cl)c(C(=O)c3ccc(Cl)cc3)c(Cl)c2)c1N`, the Potency in test [1] was 20.9 µM (active); in test [2], 23.5 µM (active); in [5], 14.8 µM (active); in test [3] it was 16.6 µM (active).

Values taken from PubChem BioAssay (NCATS).
